Screening results as filed in PubChem BioAssay.
Hits are enriched below; roughly 12% of the tested compounds scored in any of these assays.
BAZ2B block: inhibitors of human BAZ2B bromodomain; Potency, µM (series often up to 114 µM), usual class: inhibitors; AlphaScreen BAZ2B-H3K14Ac peptide displacement; 360,000 tested, 4.4% active; Q9UIF8; also: nearly all actives have a fitted effect of over 60% in size
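Compounds, titrated to a top concentration of 110 uM, were incubated 30 min at room temperature with preformed BAZ2B/acetyl-K14 H3 peptide complex (50 nM each). Proximity signal was measured by AlphaScreen after 20 min with beads.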
PI5P4Ka inh: PI5P4K alpha (human) kinase inhibition | P48426 | max response, % | PI5P4Kalpha enzyme, ADP-Glo luminescence, 60 min; hits give low values | 330,000 tested, 1.2% active; active = max response of -50% or lower; inconclusive = between -30% and -50%; inactive = -30% or higher; also: value at the top dose of about 77 µM
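Single end-point luminescence (ADP-Glo) quantified ADP from PI5P4Kalpha turnover; ATP 5 microM final, 1 h at RT, 0.1% CHAPS and 0.28 mM EGTA in HEPES pH 7.4.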
JMJD2A Tudor inh: JMJD2A Tudor domain (human) inhibition. 390,000 tested, 4.4% active. AlphaScreen JMJD2A-Tudor / H3K4me3 peptide binding. Potency, µM (doses to about 114 µM), hits mostly inhibitors; also: nearly all actives have a fitted effect of over 50% in size
HP1b binding inh: HP1-beta chromodomain-methylated histone interaction inhibition. AID 540317. 390,000 tested, 0.56% active. AlphaScreen HP1-beta / biotin-H3K9me3 peptide binding. Potency, µM (doses to about 114 µM), most hits filed as inhibitors; also: nearly all actives have a fitted effect of over 70% in size
Target sequence (P83916 whole entry, looked up): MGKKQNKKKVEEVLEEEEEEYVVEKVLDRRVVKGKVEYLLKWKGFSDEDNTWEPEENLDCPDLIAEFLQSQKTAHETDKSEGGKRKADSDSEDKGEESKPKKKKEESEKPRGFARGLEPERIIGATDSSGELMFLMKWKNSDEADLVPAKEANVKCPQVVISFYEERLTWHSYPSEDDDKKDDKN
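Compound inhibition of the preformed complex between 50 nM HP1-beta and 50 nM biotinylated H3K9me3 peptide was read by AlphaScreen. Buffer was PBS pH 7.4 with 0.01% Tween-20. Incubations ran 30 min at room temperature, with 10 ug/mL donor/acceptor beads.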
G9a block: inhibitors of human histone lysine methyltransferase G9a; Q96KQ7; G9a H3K9 monomethylation, AlphaScreen, 2 h; Potency, µM (titrated, usually from 102 µM), actives largely listed as inhibitors; 350,000 tested, 8.8% active; also: nearly all actives have a fitted effect of over 75% in size
Target sequence (Q96KQ7 913-1193 limits assumed): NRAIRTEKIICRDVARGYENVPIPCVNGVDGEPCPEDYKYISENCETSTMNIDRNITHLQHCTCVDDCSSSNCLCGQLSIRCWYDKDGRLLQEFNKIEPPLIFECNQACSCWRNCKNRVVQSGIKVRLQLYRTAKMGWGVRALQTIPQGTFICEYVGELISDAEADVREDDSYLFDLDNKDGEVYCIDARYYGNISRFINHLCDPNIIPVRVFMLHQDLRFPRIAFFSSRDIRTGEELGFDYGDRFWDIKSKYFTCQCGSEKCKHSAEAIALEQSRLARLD
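G9a (20 nM) preincubated 15 min RT with compounds, then 500 nM biotinylated H3K9 peptide and 20 uM SAM added; 2 h RT reaction. Monomethyl-H3K9 product detected by AlphaScreen with anti-H3K9me1 antibody, streptavidin donor and anti-rabbit IgG acceptor beads.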
PLK1 PBD inh: blocks phosphopeptide binding to human PLK1 polo-box domain; P53350; Plk1 PBD binding of FITC phosphopeptide, fluorescence polarization; Potency, µM, most hits filed as inhibitors; 360,000 tested, 2.8% active; AID 720504; also: series mostly up to about 57 µM; nearly all actives have a fitted effect of over 65% in size
Hits are given with their value; n = inactive; u = inconclusive; x = no result given; [ ] = dose if it differs, or a comment. Unless noted, calls follow the shape of the dose curve; as a rule, active = well fitted curve in the direction sought with a large enough effect; inconclusive = small, poorly fitted or top-dose-only effect, or another doubt; inactive = no such curve, though single readings can be large; an effect the other way counts as inactive or inconclusive.

SMILES | BAZ2B block | PI5P4Ka inh | JMJD2A Tudor inh | HP1b binding inh | G9a block | PLK1 PBD inh
CCOC(=O)c1c(C)[nH]c(C(=O)N2CCc3cc(OC)c(OC)cc3C2)c1C | n | n | n | n | n[0.501 µM] | n
COc1ccc(Nc2nc(C(=O)N3CCc4ccccc4C3)cs2)cc1 | u | n | 45µM | u | x | n
NC(=O)CSc1oc(-c2ccco2)nc1S(=O)(=O)c1ccc(Cl)cc1 | n | u | n | n | 31.6µM | n
O=C(C(c1ccccc1)c1ccccc1)N1CCN(Cc2ccncc2)CC1 | u | n | u | u | u | n
COC(=O)C1=C(C)N(Cc2ccccc2)C(=NCCc2c[nH]c3ccccc23)N[C@H]1c1ccccc1 | 56µM | n | u | n | n[12.7 µM] | n
NC(=O)c1ccc(NC(=O)CNC(=O)c2sc3ccccc3c2Cl)cc1 | n | n | n | n | n[12.7 µM] | n
Cc1cccc(C)c1NC(=O)C1C(c2ccccc2)=Nc2ccccc2N1C(=O)c1cnccn1 (configuration not stated) | x | n | x | x | x | n
CCOc1cc(/C=C2\NC(=O)NC2=O)cc([N+](=O)[O-])c1O | u | -59.3 | n[11.4 µM] | n | x | n
CCOC(=O)C1CCN(C(=O)CN2c3ccc(C(C)C)cc3-c3ccccc3S2(=O)=O)CC1 | n | x | n | n | n | x
CCOc1ccc(N2C(=O)CC(NC3CCN(C(=O)c4cccc(Cl)c4)CC3)C2=O)cc1 (configuration not stated) | n | n | n | n | u | n
CCOC(=O)c1ccc(S(=O)(=O)N2CCN(CC3CC=CCC3)CC2)cc1 (configuration not stated) | n | x | n | n | n | n
CCN(CC)CCSc1nc2c([nH]1)c(=S)n(C)c(=O)n2C | x | n | 17.8µM | n | x | n
CSc1nnc(-c2ccc(S(=O)(=O)N3CCOCC3)cc2)n1C | n | n | n | n | 22µM | n
CSc1nc2c([nH]1)c(=S)n(C)c(=O)n2C | x | n | n | n | x | n
Cc1cc(=O)c2cc(C(=O)Nc3ccc(F)cc3)ccc2[nH]1 | n | x | n | n | n | x
COc1ccc(-c2nnc(SCC(=O)Nc3ccc(F)cc3)s2)cc1 | n | x | n | n | n | x
CCOC(=O)CC(=O)Nc1ccccc1C(=O)O | n | n | n | n | u | n
CCn1c2ccccc2c2cc(CN3CCN(Cc4ccc(OC)c(OC)c4)CC3)ccc21 | 44.7µM | x | 4.47µM | u | u | x
CCCCn1cnc2cc(NCc3ccncc3)ccc21 | n | x | u | n | u | n
O=C(/C=C/c1ccc(Br)o1)Nc1nccs1 | n | u | 32µM | u | 45µM | 21µM
Cc1nnc(SCC2=C(C(=O)O)N3C(=O)C(NC(=O)c4cccc(F)c4F)C3SC2)s1 (configuration not stated) | u | n | n | n | u | n
CCc1c(C)nc2ccc(Br)cc2c1SCCC#N | n | n | u | n | n | u
Fc1ccc(N/N=C/c2cccnc2)c(F)c1 | n | n | n | n | 32µM | n
N#Cc1ccc(C(=O)Nc2cc(S(=O)(=O)Nc3ccc(Cl)cc3)ccc2N2CCCCC2)cc1 | n | u | u | u | 7.1µM | 6µM
O=C1C2C3CCC(C3)C2C(=O)N1Cc1ccco1 (configuration not stated) | n | n | n | n | n | n
SMILES | BAZ2B block | PI5P4Ka inh | JMJD2A Tudor inh | HP1b binding inh | G9a block | PLK1 PBD inh
CCc1nn(CC(=O)Nc2ccc(C)c(F)c2)c(=O)c2cc3cc(C)ccc3n12 | n | x | n | n | n | x
COC(=O)c1cc(C)nc2c1C(=O)C(=O)C=C2N1CCOCC1 | 50µM | n | n | n | 45µM | n
O=C(CSc1nnc(CNc2ccc(F)cc2)n1Cc1ccco1)NC1CC1 | n | n | n | n | u | n
CCN1C(=O)[C@H]2[C@@H](c3ccc(C)cc3)N3C(=O)N(c4ccc(OC)cc4)C(=O)[C@@]3(C)[C@H]2C1=O | n | n | n | n | n | 21.2µM
CCOC(=O)C1=C(C)N(CCCC(=O)O)C(=O)NC1c1ccccc1OS(=O)(=O)c1ccc(C)cc1 (configuration not stated) | n | -85 | n | n | n | n
N#Cc1c(-c2cccc(Br)c2)cc(-c2ccco2)[nH]c1=O | 45µM | -62 | u | n | 11µM | 13µM
C=CCc1cc(OC)ccc1OCCOCCC(C(=O)OCC)C(=O)OCC | n | n | n | n | n | n
CC(C)CCN1C(=O)c2ccc(C(=O)Nc3ccc(Br)cc3C(=O)O)cc2C1=O | 44.7µM | u | 56.2µM | n | x | u
COc1ccc(-c2ccc(OC)cc2)cc1 | n | n | n | n | n | n
Nc1c(-c2ccccc2)cnn1-c1cccc(Cl)c1 | n | n | n | n | n | n
S=c1[nH]c2cc3ccccc3cc2[nH]1 | n | n | n | n | 2.24µM | 29.9µM
CCCCCCCCNC(=O)/C(C#N)=C/c1ccccc1[N+](=O)[O-] | n | n | u | n | 40µM | u
